Binding signal data for 7 sequences are collected here from article PMC4081100, “A DNA-binding-site landscape and regulatory network analysis for NAC transcription factors in Arabidopsis thaliana”.

Assay in all cases: universal protein binding microarray (PBM); transcription factors of Arabidopsis thaliana; high values mean tight binding
What all share (conditions): protein: recombinant; tags: GST; chain copies: 2; dsDNA, one strand shown

For one experiment, the target named is T1, GST-ANAC092(1-176) (Arabidopsis thaliana, UniProt Q9FKA0 1-176).
T1 sequence: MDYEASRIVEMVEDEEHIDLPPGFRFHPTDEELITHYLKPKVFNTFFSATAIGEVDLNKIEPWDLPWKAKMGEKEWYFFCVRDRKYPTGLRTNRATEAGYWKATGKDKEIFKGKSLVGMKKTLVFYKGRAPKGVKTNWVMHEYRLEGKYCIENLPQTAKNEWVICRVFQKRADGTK
The gist of the method: (§1)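 Cells were induced to make GST-tagged NAC-domain, full-length or DNA-binding-domain proteins, and zinc acetate was added for zinc-finger proteins. These proteins were purified on glutathione–Sepharose 4B, quantified by A280 or anti-GST western blot, and applied in duplicate at 200 to 500 nM final to custom all-10-mer Agilent 4 × 180K arrays that primer extension had made double-stranded. Binding is given as the normalised enrichment score (E-score) for scored gapped and ungapped 8-mers.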

A further experiment concerns the target T2, GST-ANAC019 NAC domain (Arabidopsis thaliana, UniProt Q9C932 14-162).
T2 sequence: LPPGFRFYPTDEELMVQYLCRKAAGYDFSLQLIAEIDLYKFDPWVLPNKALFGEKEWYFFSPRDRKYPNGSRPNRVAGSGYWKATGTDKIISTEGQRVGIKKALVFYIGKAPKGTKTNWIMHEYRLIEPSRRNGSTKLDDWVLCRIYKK
The gist of the method:
as §1

Another experiment has as its target T3, GST-ANAC055(1-171) (Arabidopsis thaliana, UniProt Q9LDY8 1-171).
T3 sequence: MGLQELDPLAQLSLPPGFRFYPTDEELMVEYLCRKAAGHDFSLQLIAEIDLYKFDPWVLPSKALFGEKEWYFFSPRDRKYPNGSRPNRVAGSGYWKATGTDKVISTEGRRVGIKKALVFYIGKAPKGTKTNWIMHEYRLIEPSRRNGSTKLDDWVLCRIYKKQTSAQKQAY
The gist of the method:
as §1

A further experiment addresses T4, GST-ATAF1 NAC domain (Arabidopsis thaliana, UniProt Q39013 7-158).
T4 sequence: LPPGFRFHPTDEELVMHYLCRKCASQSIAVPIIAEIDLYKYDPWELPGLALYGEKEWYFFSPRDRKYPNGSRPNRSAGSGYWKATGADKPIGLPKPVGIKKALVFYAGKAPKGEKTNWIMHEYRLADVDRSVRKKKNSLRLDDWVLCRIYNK
Summed up:
as §1

The target of experiment [1] is T5, GST-ANAC092(1-285) full length (Arabidopsis thaliana, UniProt Q9FKA0 1-285).
T5 sequence: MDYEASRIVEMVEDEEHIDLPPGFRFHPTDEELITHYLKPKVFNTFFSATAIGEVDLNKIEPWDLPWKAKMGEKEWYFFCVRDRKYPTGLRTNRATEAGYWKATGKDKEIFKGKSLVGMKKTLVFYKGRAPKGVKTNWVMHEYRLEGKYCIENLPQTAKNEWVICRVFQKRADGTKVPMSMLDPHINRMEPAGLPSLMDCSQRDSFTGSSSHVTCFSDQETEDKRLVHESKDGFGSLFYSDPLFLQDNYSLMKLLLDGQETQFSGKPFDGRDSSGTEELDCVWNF
Summed up:
as §1

The next experiment has as its target T6, GST-NAP(1-166) (Arabidopsis thaliana, UniProt O49255 1-166).
T6 sequence: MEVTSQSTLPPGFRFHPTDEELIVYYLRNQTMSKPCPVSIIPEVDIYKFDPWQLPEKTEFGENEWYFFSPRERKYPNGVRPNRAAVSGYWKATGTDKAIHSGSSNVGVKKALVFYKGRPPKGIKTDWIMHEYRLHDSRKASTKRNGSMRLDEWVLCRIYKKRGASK
Summed up:
as §1

The next experiment addresses T7, GST-NST2(1-184) (Arabidopsis thaliana, UniProt Q9M274 1-184).
T7 sequence: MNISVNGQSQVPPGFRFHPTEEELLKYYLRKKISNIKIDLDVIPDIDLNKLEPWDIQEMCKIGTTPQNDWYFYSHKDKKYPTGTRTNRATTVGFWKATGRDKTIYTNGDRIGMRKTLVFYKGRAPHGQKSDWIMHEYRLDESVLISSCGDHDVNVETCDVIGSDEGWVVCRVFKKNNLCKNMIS
Summed up: as §1

Another experiment addresses T8, GST-SND1(1-203) (Arabidopsis thaliana, UniProt Q9LPI7 1-203).
T8 sequence: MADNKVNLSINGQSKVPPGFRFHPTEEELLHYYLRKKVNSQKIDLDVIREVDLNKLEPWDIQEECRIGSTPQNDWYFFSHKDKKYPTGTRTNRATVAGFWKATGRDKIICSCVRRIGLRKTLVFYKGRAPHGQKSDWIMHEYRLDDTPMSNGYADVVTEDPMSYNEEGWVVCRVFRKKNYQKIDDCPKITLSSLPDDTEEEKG
Summed up:
as §1

For a further experiment, the target named is T9, GST-VND3 NAC domain (Arabidopsis thaliana, UniProt Q9FH59 12-162).
T9 sequence: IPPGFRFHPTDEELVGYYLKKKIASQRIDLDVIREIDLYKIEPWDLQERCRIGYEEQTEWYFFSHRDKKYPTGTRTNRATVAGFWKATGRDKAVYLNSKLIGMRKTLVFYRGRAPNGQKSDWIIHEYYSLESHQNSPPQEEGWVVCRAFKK
The gist of the method: as §1

The target of another experiment is T10, GST-VND7 NAC domain (Arabidopsis thaliana, UniProt Q9C8W9 9-158).
T10 sequence: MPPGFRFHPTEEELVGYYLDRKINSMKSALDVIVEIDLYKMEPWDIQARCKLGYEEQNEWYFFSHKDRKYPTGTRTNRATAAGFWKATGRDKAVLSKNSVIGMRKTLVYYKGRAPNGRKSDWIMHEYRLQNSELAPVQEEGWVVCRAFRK
The gist of the method:
as §1

Take CGTACACG: the binding signal turned out to be 0.337 E-score in the experiment with GST-ANAC092(1-176); 0.221 E-score with GST-ANAC019 NAC domain; 0.287 E-score with GST-ANAC055(1-171); 0.278 E-score with GST-ATAF1 NAC domain; 0.403 E-score in experiment [1]; 0.288 E-score with GST-NAP(1-166). The binding signal with GST-NST2(1-184) amounted to 0.0623 E-score; with GST-SND1(1-203), 0.0837 E-score; in the experiment with GST-VND3 NAC domain it was 0.317 E-score; in the experiment with GST-VND7 NAC domain, 0.3 E-score.
With ACACGTAA, the binding signal worked out at 0.481 E-score with GST-ANAC092(1-176); 0.477 E-score in the experiment with GST-ANAC019 NAC domain; 0.469 E-score with GST-ANAC055(1-171); 0.439 E-score in the experiment with GST-ATAF1 NAC domain; 0.481 E-score in experiment [1]; 0.465 E-score in the experiment with GST-NAP(1-166). The binding signal came to 0.316 E-score with GST-NST2(1-184), 0.288 E-score with GST-SND1(1-203), 0.461 E-score with GST-VND3 NAC domain and 0.476 E-score with GST-VND7 NAC domain.
Consider TGCACGCA, for which the binding signal was 0.419 E-score with GST-ANAC092(1-176); 0.355 E-score with GST-ANAC019 NAC domain; 0.255 E-score in the experiment with GST-ANAC055(1-171); 0.128 E-score with GST-ATAF1 NAC domain; 0.458 E-score in [1]; 0.265 E-score with GST-NAP(1-166). Besides, the binding signal is 0.211 E-score with GST-NST2(1-184), 0.342 E-score with GST-SND1(1-203), 0.289 E-score with GST-VND3 NAC domain and 0.32 E-score with GST-VND7 NAC domain.
As to ACGTCATC, the binding signal came out at 0.418 E-score with GST-ANAC092(1-176); 0.288 E-score in the experiment with GST-ANAC019 NAC domain; 0.285 E-score in the experiment with GST-ANAC055(1-171); 0.291 E-score with GST-ATAF1 NAC domain; 0.449 E-score in [1]; 0.343 E-score with GST-NAP(1-166). Further, the binding signal in the experiment with GST-NST2(1-184) came to 0.214 E-score; with GST-SND1(1-203) it was 0.411 E-score; with GST-VND3 NAC domain, 0.327 E-score; in the experiment with GST-VND7 NAC domain it was 0.273 E-score.
As for ACACGCAT, the binding signal was determined as 0.462 E-score with GST-ANAC092(1-176); 0.346 E-score with GST-ANAC019 NAC domain; 0.335 E-score with GST-ANAC055(1-171); 0.292 E-score with GST-ATAF1 NAC domain; 0.468 E-score in [1]; 0.332 E-score in the experiment with GST-NAP(1-166). The binding signal amounted to 0.242 E-score with GST-NST2(1-184), 0.295 E-score with GST-SND1(1-203), 0.351 E-score with GST-VND3 NAC domain and 0.33 E-score in the experiment with GST-VND7 NAC domain.
As to ATACGGCA, the binding signal with GST-ANAC092(1-176) stood at 0.419 E-score; in the experiment with GST-ANAC019 NAC domain it was 0.361 E-score; with GST-ANAC055(1-171), 0.353 E-score; in the experiment with GST-ATAF1 NAC domain, 0.365 E-score; in experiment [1] it was 0.433 E-score; with GST-NAP(1-166), 0.411 E-score. Also, the binding signal with GST-NST2(1-184) was 0.0642 E-score; in the experiment with GST-SND1(1-203), 0.228 E-score; in the experiment with GST-VND3 NAC domain, 0.414 E-score; with GST-VND7 NAC domain it was 0.44 E-score.
In the case of GTACGGAA, the binding signal turned out to be 0.349 E-score in the experiment with GST-ANAC092(1-176); 0.458 E-score with GST-ANAC019 NAC domain; 0.43 E-score in the experiment with GST-ANAC055(1-171); 0.369 E-score in the experiment with GST-ATAF1 NAC domain; 0.376 E-score in experiment [1]; 0.396 E-score in the experiment with GST-NAP(1-166). Also, the binding signal is 0.138 E-score in the experiment with GST-NST2(1-184), 0.221 E-score with GST-SND1(1-203), 0.42 E-score with GST-VND3 NAC domain and 0.425 E-score with GST-VND7 NAC domain.
